Experimental data published in PubChem BioAssay.
A number with no mark means an inactive call. For some of these results: Results with a measured potency or affinity are listed apart. The source made the active and inactive calls. Unless noted, how the calls were made is not given here.

How the values were obtained:
[1] = antimalarial activity against Dd2 strain (AID 2302;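 active means growth inhibition above 50% at the single 2 µM test dose, taken to imply half-maximal potency below 2 µM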;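 further: 0% = DMSO untreated growth and 100% = chloroquine plus artemisinin killed control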); conditions: P. falciparum Dd2 in RBCs, LDH growth readout, 72 h; at 2 µM; hits give high values
[2] = HepG2 cytotoxicity, primary screen, cytotoxicity control for P. falciparum antimalarial project, cell-based, ATP luminescence (AID 2303;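 active means inhibition above 50%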;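 further: 0% = DMSO wells and 100% = digitonin-killed cells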); conditions: HepG2 viability, 24-48 h, at 10 µM, hits give high values
[3] = molecular target: L-lactate dehydrogenase (Plasmodium falciparum (isolate CDC / Honduras)) (UniProt Q27743); test: PfLDH activity inhibition – cell lysate, 3D7 strain, counter-screen for P. falciparum growth inhibition project (AID 2304);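 further: 0% = vehicle and 100% = reference inhibitor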; conditions: P. falciparum 3D7 crude extract, LDH APAD/NBT absorbance; at 2 µM; hits give high values
Sequence of L-lactate dehydrogenase (Plasmodium falciparum (isolate CDC / Honduras)) (Q27743 whole entry, looked up): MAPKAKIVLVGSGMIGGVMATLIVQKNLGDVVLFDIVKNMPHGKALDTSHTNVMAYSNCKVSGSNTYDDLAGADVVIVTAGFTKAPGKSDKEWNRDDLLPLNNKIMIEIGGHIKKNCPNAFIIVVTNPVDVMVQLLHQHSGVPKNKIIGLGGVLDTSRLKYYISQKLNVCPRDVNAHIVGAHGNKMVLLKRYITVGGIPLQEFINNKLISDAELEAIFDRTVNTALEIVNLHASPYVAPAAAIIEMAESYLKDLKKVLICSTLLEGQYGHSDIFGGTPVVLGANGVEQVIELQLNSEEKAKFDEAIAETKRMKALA

[4] = inhibition of 3D7 malaria parasite growth – strain 3D7 (AID 2306);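 further: 0% = DMSO wells and 100% = chloroquine plus artemisinin control wells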; conditions: P. falciparum 3D7 erythrocytic growth, LDH absorbance, 72 h; at 2 µM; hits give high values
[5] = molecular target: Calcium-dependent protein kinase 1 (Plasmodium falciparum (isolate 3D7)) (UniProt P62344); test: PfCDPK1 kinase inhibitors, biochemical, TCAMS library (AID 1159585; cut-off not given, nearly all actives have IC50 up to about 0.98 µM;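 further: inhibitors leave more ATP so luminescence rises with inhibition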); conditions: recombinant PfCDPK1, Kinase-Glo ATP depletion luminescence
Sequence of Calcium-dependent protein kinase 1 (Plasmodium falciparum (isolate 3D7)) (P62344 whole entry, looked up): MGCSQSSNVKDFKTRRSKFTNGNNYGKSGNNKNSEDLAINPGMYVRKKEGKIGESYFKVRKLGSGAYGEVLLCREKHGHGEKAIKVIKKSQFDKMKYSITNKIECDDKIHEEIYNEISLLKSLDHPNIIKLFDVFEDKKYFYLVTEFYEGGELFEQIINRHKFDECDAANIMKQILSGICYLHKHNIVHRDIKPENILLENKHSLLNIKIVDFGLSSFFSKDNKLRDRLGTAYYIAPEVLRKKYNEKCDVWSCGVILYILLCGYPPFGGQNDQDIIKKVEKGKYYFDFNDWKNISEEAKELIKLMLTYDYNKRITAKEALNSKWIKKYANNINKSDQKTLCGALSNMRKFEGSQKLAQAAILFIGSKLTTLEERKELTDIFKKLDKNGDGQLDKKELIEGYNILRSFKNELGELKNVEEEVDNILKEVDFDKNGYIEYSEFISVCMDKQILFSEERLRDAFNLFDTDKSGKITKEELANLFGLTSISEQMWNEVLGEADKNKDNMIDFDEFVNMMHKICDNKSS

[6] = molecular target: Plasmodium falciparum protein kinase 6 (PK6, PF3D7_1337100) (UniProt Q8IDW1); test: PfPK6 kinase inhibitors, biochemical, TCAMS library (AID 1159586); conditions: recombinant PfPK6, Kinase-Glo ATP depletion luminescence
Sequence of Plasmodium falciparum protein kinase 6 (PK6, PF3D7_1337100) (Q8IDW1 1-305): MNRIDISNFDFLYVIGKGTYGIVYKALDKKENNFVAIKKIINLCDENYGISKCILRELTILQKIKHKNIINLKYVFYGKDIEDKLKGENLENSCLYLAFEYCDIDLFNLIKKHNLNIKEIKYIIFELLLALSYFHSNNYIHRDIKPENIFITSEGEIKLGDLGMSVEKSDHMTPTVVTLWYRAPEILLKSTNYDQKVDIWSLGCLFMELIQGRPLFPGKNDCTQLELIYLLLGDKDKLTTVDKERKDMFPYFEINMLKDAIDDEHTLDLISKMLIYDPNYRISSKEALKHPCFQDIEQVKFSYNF

[7] = molecular target: Protein kinase 7 (PK7), Plasmodium falciparum 3D7 (PF3D7_0213400) (UniProt Q7YTF7); test: inhibition of Plasmodium PK7 catalytic activity – biochemical, TCAMS antimalarial set, Kinase-Glo luminescence (AID 1159587); conditions: recombinant PfPK7, Kinase-Glo ATP depletion luminescence
Sequence of Protein kinase 7 (PK7), Plasmodium falciparum 3D7 (PF3D7_0213400) (Q7YTF7 1-343): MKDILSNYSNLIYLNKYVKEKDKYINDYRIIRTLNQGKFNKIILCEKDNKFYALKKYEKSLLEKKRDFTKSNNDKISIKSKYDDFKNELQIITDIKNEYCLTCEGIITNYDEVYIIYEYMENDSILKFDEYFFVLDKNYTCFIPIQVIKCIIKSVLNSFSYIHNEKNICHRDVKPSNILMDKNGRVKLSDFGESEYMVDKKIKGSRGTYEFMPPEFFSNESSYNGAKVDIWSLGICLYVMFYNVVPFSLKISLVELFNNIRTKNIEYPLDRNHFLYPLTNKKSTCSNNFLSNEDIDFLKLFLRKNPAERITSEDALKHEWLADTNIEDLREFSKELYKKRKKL

[8] = molecular target: Calcium-dependent protein kinase 4 (Plasmodium falciparum (isolate 3D7)) (UniProt Q8IBS5); test: PfCDPK4 kinase inhibitors, biochemical, TCAMS library (AID 1159588; cut-off not given, nearly all actives have IC50 up to about 0.91 µM); conditions: recombinant PfCDPK4, Kinase-Glo ATP depletion luminescence
Sequence of Calcium-dependent protein kinase 4 (Plasmodium falciparum (isolate 3D7)) (Q8IBS5 whole entry, looked up): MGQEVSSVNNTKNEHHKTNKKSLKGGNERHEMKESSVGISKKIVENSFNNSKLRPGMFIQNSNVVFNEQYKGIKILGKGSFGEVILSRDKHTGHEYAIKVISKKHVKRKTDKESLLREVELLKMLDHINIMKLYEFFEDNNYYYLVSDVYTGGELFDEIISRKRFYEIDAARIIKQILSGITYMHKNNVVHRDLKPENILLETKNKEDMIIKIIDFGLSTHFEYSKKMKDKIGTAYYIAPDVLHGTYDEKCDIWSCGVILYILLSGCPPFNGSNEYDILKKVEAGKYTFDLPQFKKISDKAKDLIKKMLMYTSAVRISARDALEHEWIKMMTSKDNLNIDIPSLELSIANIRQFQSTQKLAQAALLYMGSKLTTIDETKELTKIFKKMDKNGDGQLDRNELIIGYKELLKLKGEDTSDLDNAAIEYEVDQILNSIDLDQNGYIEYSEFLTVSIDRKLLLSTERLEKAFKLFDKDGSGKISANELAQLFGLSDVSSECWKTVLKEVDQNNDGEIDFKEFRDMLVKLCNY

Row | SMILES | growth inhibition [1] | inhibition [2] | inhibition [3] [%] | growth inhibition [4] | outcome [5] | outcome [6] | outcome [7] | outcome [8]
1 | COc1ccccc1N(C)CCNc1cc(C)nc(Nc2ccc(C)cc2)n1 | 25% | 9% | 0 | 93% (active) | inactive | inactive | inactive | inactive
2 | COc1cccc(CCNCc2ccc(-c3cccc(CNC4CCCC4)c3)cc2)c1 | 45% | 14% | -4 | 101% (active) | inactive | inactive | inactive | inactive
3 | CS(=O)(=O)c1ccc(-c2cnc(N)c(-c3cccc(CO)c3)c2)cc1 | 51% (active) | -4% | 0 | 98% (active) | inactive | inactive | inactive | inactive
4 | CN(C)c1ccc(Br)c(Br)c1 | -4% | 17% | -5 | 86% (active) | inactive | inactive | inactive | inactive
5 | CCc1ccnc2c(N3CCCC3=O)cc(C(=O)N[C@@H](Cc3ccccc3)[C@H](O)CNC3CCOCC3)cc12 | 98% (active) | 2% | 4 | 99% (active) | inactive | inactive | inactive | inactive
6 | O=C(/C=C/c1cccc(Cl)c1)Nc1ccc2nc(CN3CCCC3)ccc2c1 | 42% | 47% | 4 | 99% (active) | inactive | inactive | inactive | inactive
7 | CCOC(=O)C(Oc1ccc2ccccc2c1)C(=O)OCC | 0% | 8% | -4 | 98% (active) | inactive | inactive | inactive | inactive
8 | COc1ccc(C2=C(Nc3ccc4oc5ccccc5c4c3)c3ccccc3C2=O)cc1 | 92% (active) | 9% | 5 | 93% (active) | inactive | inactive | inactive | inactive
9 | CCc1cc(N2CCN(c3ccccc3F)CC2)nc(SCc2ccc(C(=O)NC3CC3)o2)n1 | 94% (active) | 9% | 1 | 90% (active) | inactive | inactive | inactive | inactive
10 | Cc1ccc(CCC(C)NCC(O)c2cccc(C(F)(F)F)c2)cc1 (stereo not drawn) | 98% (active) | -17% | 4 | 99% (active) | inactive | inactive | inactive | inactive
11 | Cc1cc(O)c(CN(C)Cc2ccc3c(c2)OCCO3)cc1C(C)C | 47% | 10% | -3 | 98% (active) | inactive | inactive | inactive | inactive
12 | COc1ccc2nccc([C@@H](O)CN3CCC(NCc4cc5c(cc4F)SCC(=O)N5)CC3)c2n1 | 27% | 14% | 3 | 96% (active) | inactive | inactive | inactive | inactive
13 | CCCCCCNC(=O)C(N)CCCC(N)C(=O)NCCCCCC (stereo not drawn) | -5% | -2% | -2 | 99% (active) | inactive | inactive | inactive | inactive
14 | S=C(NN=Cc1ccccn1)Nc1ccc2c(c1)OCCO2 | 33% | 55% (active) | 6 | 82% (active) | inactive | inactive | inactive | inactive
15 | COc1ccc(NC(=O)/C=C/c2ccccc2Cl)cc1OCCN1CCC(NCc2cccnc2)CC1 | 88% (active) | 12% | 1 | 101% (active) | inactive | inactive | inactive | inactive
16 | Cc1ccc(NC(=O)c2ccc3ncccc3c2)cc1OC1CCN(Cc2ccc(F)cc2)C1 (stereo not drawn) | 28% | 11% | 3 | 83% (active) | inactive | inactive | inactive | inactive
17 | COc1ccc(CNC2CCCC2)cc1-c1ccc(S(=O)(=O)NCCN2CCCC2)s1 | 17% | 17% | -3 | 96% (active) | inactive | inactive | inactive | inactive
18 | COc1ccc(Oc2ccc(-c3c(C)[nH]c(C)c(Cl)c3=O)cc2)cc1 | 97% (active) | -2% | -3 | 97% (active) | inactive | inactive | inactive | inactive
19 | CCN(CCO)CCc1cccc(Nc2nccc(-c3c(-c4ccc(NC(=O)N(CC)CC)cc4)nn4ccccc34)n2)c1 | 95% (active) | 46% | 2 | 101% (active) | inactive | inactive | inactive | inactive
20 | CC(C)N1CCC(N(Cc2ccc(-c3ccc(C(F)(F)F)cc3)cc2)C(=O)Cn2c(CCc3cccc(F)c3F)cc(=O)c3c2CCC3)CC1 | 62% (active) | 30% | -7 | 100% (active) | inactive | inactive | inactive | inactive
21 | O=C(Nc1cccc(C(F)(F)F)c1)Nc1ccc(F)c([N+](=O)[O-])c1 | 100% (active) | 43% | -4 | 101% (active) | inactive | inactive | inactive | inactive

Row | SMILES | growth inhibition [1] | inhibition [2] | inhibition [3] [%] | growth inhibition [4] | outcome [5] | outcome [6] | outcome [7] | outcome [8]
22 | CC(C)[C@H](NC(=O)c1ccc(O)c(-c2ccc(Cl)c(Cl)c2)c1)C(=O)NCCN1CCOCC1 | 44% | -4% | -1 | 95% (active) | inactive | inactive | inactive | inactive
23 | O=C(O)/C=C/c1cccc(F)c1F | 1% | 58% (active) | -1 | 96% (active) | inactive | inactive | inactive | inactive
24 | O=c1cc(NCCCNCc2ccc(C(F)(F)F)c(F)c2)[nH]c2ccccc12 | 26% | 5% | 4 | 93% (active) | inactive | inactive | inactive | inactive
25 | COc1cccc(-c2cc3nc4c(c(NCCCn5ccnc5)n3n2)CCCC4)c1 | 66% (active) | 10% | -2 | 100% (active) | inactive | inactive | inactive | inactive
26 | NC1CCN(CCc2ccc(NS(=O)(=O)c3cccc4ccccc34)cc2)CC1 | 4% | 21% | 4 | 94% (active) | inactive | inactive | inactive | inactive
27 | CCC(C)(C)C1CCc2[nH]c3ccccc3c(=O)c2C1 (stereo not drawn) | 96% (active) | 16% | -4 | 97% (active) | inactive | inactive | inactive | inactive
28 | COc1cccc(-c2cccc(-c3ccc(NC(=O)c4ccc([N+](=O)[O-])o4)cc3)n2)c1 | 94% (active) | 98% (active) | 6 | 97% (active) | inactive | inactive | inactive | inactive
29 | CCNc1cc(C(=O)N[C@@H](Cc2ccccc2)[C@H](O)CNC2(CC(C)C)CC2)cc(N2CCCCS2(=O)=O)c1 | 29% | -3% | -5 | 87% (active) | inactive | inactive | inactive | inactive
30 | Cn1cncc1C(=O)Nc1ccc(-c2cccc(-c3nc4ccc(F)cc4[nH]3)c2)cc1 | 23% | 5% | 2 | 102% (active) | inactive | inactive | inactive | inactive
31 | CC(C)(C)c1ccc(NC(=O)c2cccc(CN3CCN(Cc4cccc(O)c4)CC3)c2)cc1 | 3% | 28% | -2 | 92% (active) | inactive | inactive | inactive | inactive
32 | N#Cc1ccc2c(c1)CCN(CCC1CCC(NC(=O)c3cc4ccc(Cl)cc4[nH]3)CC1)C2 (stereo not drawn) | -2% | 5% | -3 | 103% (active) | inactive | inactive | inactive | inactive
33 | COc1ccc(Nc2c3ccc(Cl)cc3nc3ccc(OC)cc23)cc1 | 99% (active) | 14% | 3 | 94% (active) | inactive | inactive | inactive | inactive
34 | Cc1nccn1Cc1cc(C(C)(C)C)c(O)c(C(C)(C)C)c1 | -4% | 8% | -5 | 99% (active) | inactive | inactive | inactive | inactive
35 | O=C(Nc1ccc(Oc2ccccc2)cc1)N[C@H]1CCN(Cc2ccc(OCCCN3CCCCC3)cc2)C1 | 6% | 13% | -6 | 103% (active) | inactive | inactive | inactive | inactive
36 | COc1cc2nccc(Nc3ccc(NC(=O)c4ccc(C)cc4)c(O)c3)c2cc1OC | 77% (active) | 96% (active) | 1 | 101% (active) | inactive | inactive | inactive | inactive
37 | CC1(C)N=C(N)N=C(N)N1OCCCNC(=O)c1ccc(C(=O)NCCCON2C(N)=NC(N)=NC2(C)C)cc1 | 96% (active) | 0% | 3 | 91% (active) | inactive | inactive | inactive | inactive
38 | COc1ccc(NC(=O)[C@H](Cc2ccccc2)Nc2cc(C)nc(NCCc3ccccc3OC)n2)cc1 | 83% (active) | 10% | 3 | 100% (active) | inactive | inactive | inactive | inactive
39 | O=C(N[C@H]1CCN(Cc2ccc(OCCCN3CCCCC3)cc2)C1)c1ccc2ccccc2c1 | 32% | 8% | 5 | 97% (active) | inactive | inactive | inactive | inactive
40 | CC(CCCC(=O)Nc1ccc(CC(C)NCCc2cccc(Cl)c2)cc1)NCCc1cccc(Cl)c1 (stereo not drawn) | 14% | 98% (active) | -3 | 101% (active) | inactive | inactive | inactive | inactive
41 | N#Cc1ccc(N(CCOc2ccc(Cl)c(Cl)c2)Cc2ccccc2C(F)(F)F)cc1C(F)(F)F | 57% (active) | 13% | -2 | 90% (active) | inactive | inactive | inactive | inactive
